The nature of the experiment: NCI Yeast Anticancer Drug Screen. Data for the rad50EPP+ strain (AID 151).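 Further: 0% = growth of vehicle-treated control cultures.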 The following applies: S. cerevisiae rad50 mutant strain, active compounds read high. As to the method:
Growth inhibition of yeast strains with defined genetic alterations is measured as a screen for potential anti-cancer activity. Selected strains with alterations in DNA damage repair or cell cycle control were exposed to compounds and growth inhibition was measured relative to vehicle treated controls. The strain used in this assay is rad50EPP+

SMILES strings stand for the structures. The panel holds about 79,000 compounds, 15% with a hit somewhere; the sample as a whole holds those more often. Unmarked numbers belong to inactive results. The source made the active and inactive calls. No stated cut-off is given here; in the data, active means growth inhibition above about 70%; inactive means the rest.

Regarding `O=[N+]([O-])/C=C/c1cc2ccc3ccccc3c2[nH]1`, the growth inhibition is, setting by setting: (at 1.2 µM) 91% (active); (at 3.7 µM) 94% (active); (at 11.0 µM) 94% (active); (at 33.0 µM) 93% (active); (at 100.0 µM) 87% (active).
For the compound `O=C(Cc1ccccc1)NNc1nc(NNC(=O)c2ccncc2)nc(Nc2ccc(Cl)cc2)n1`, the growth inhibition was 1% (at 1.2 µM); 8% (at 3.7 µM); 6% (at 11.0 µM); 3% (at 33.0 µM); 4% (at 100.0 µM).
Taken in the same sequence, the figures for `CC1=CN2C(c3ccccc3)=NON(c3ccc(C)cn3)C2C=C1` (stereo not given) were 6%, 1%, 0%, -2% and -11%.
The matching figures for `CCOC(=O)/C(=C/c1cccc(Cl)c1)N(CC)CC`: 37%, 29%, 34%, 45% and 57%.
Taken in the same sequence, the figures for `CC(=O)N1C=Cc2c(c(C)c3c([nH]c4ccccc43)c2C)C1` were 28%, 74% (active), 94% (active), 97% (active) and 96% (active).
Turning to `CCCN=Cc1cc(Cc2ccc(O)c(C=NCCC)c2)ccc1O`, the growth inhibition reads like this: (at 1.2 µM) 27%; (at 3.7 µM) 85% (active); (at 11.0 µM) 96% (active); (at 33.0 µM) 98% (active); (at 100.0 µM) 99% (active).
The matching figures for `CCOC(=S)SSSC(=S)OCC`: 18%, 51%, 93% (active), 99% (active) and 99% (active).
Taken in the same sequence, the figures for `Cc1cc(C)c(S(=O)(=O)c2ccc(Cl)cc2)c(C)c1` were -1%, 9%, 20%, 13% and 21%.

(Values after PubChem BioAssay (NCI).)
